# According to PubChem BioAssay (NCATS):
# Results filed as inconclusive are left out. Calls of active or inactive are those of the source. The call rests on the fitted dose curve; in most records, active means well fitted inhibition curve with a large enough effect; inconclusive means small, poorly fitted or top-dose-only effect; inactive means flat fitted curve, though single readings scatter.
# System: UISO
# Assay: qHTS assay to identify novel small-molecules to repurpose for Merkel cell carcinoma treatment (AID 1296009); further: nearly all actives have a fitted effect of over 60% in size
# Settings: MCC and control cell lines, CellTiter-Glo viability, 72 h; series mostly up to 46 µM; activity change, negative = cytotoxicity: at the top concentration
# Summary of the method: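 qHTS format: cells treated with library compounds in DMSO across 8 (NPC) or 11 (MIPE) concentrations. Readout after 72 hr at 37 degree celsius was CellTiter-Glo luminescence.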
# On the % scale 0 is the no-effect control and ±100 the full control effect; potency means the concentration at half of the fitted maximal effect.
SMILES,"activity change, negative = cytotoxicity",Potency
N#C/C(=C1\SCC(c2ccccc2Cl)S1)n1ccnc1 (centres undefined),-14% (inactive),–
COc1ccc(C(=O)c2ccccc2O)c(O)c1,3.72% (inactive),–
CCC1NC(=O)c2cc(S(N)(=O)=O)c(Cl)cc2N1 (centres undefined),4.96% (inactive),–
OC1C(O)C(O)C(O)C(O)C1O (centres undefined),6.2% (inactive),–
OC(C#CCN1CCCC1)(c1ccccc1)c1ccccc1,6.92% (inactive),–
COc1ccc(C(=O)c2ccccc2)c(O)c1,-1.08% (inactive),–
CCC(Cc1c(I)cc(I)c(N)c1I)C(=O)O (centres undefined),0.261% (inactive),–
CN(Cc1ccc(C(C)(C)C)cc1)Cc1cccc2ccccc12,-7.41% (inactive),–
COP(=O)(OC)OC(c1ccc(Cl)cc1)P(=O)(OC)OC (centres undefined),-24.9% (inactive),–
Nc1nc(N)c(-c2ccccc2)s1,9.64% (inactive),–
CO[C@]12C[C@@H](COC(=O)c3cncc(Br)c3)CN(C)[C@@H]1Cc1cn(C)c3cccc2c13,7.03% (inactive),–
O=C(NCCc1c[nH]c2ccccc12)c1cccnc1,-7.84% (inactive),–
CCN[C@@H]1C[C@H](N)[C@@H](OC2OC(CN)=CCC2N)[C@H](O)[C@H]1O[C@H]1OC[C@](C)(O)[C@H](NC)[C@H]1O (some centres undefined),19.1% [at 0.597 µM] (inactive),–
CCOC(=O)c1ccc(N)cc1,-5.83% (inactive),–
CN(C)CCC[C@@]1(c2ccc(F)cc2)OCc2cc(C#N)ccc21,16.2% (inactive),–
CCCCCCCCCCCCCCCC(=O)O,34.8% (inactive),–
CCC1Nc2cc(Cl)c(S(N)(=O)=O)cc2S(=O)(=O)N1 (centres undefined),9.37% (inactive),–
NC(N)=NN=C(/C=C/c1ccc([N+](=O)[O-])o1)/C=C/c1ccc([N+](=O)[O-])o1,–,841 nM (active)
CN1CCN(c2c(F)cc3c(=O)c(C(=O)O)cn4c3c2SCC4)CC1,-0.853% (inactive),–
